Bioassay records (PubChem BioAssay)
Many of the other results were omitted from the sample, so hits are more common in it than they were.
Pf apPOL block: Pf-apPOL DNA polymerase inhibition; Recombinant Pf-apPOL, molecular beacon fluorescence, 1.5 h; inhibition, % at 10 µM; 210,000 compounds, 0.25% hits; AID 1794808
mHTT-CaM PPI inh: mHTT-calmodulin interaction abrogation; P42858; AlphaScreen His-mHTT/GST-CaM binding, luminescence; inhibition, % at 15 µM; 190,000 compounds, 3.6% hits;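 note: 0% = both proteins with DMSO and 100% = one protein alone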
An asterisk follows results filed as active. Cut-off read from the data, not from the text of the source: active = inhibition above about 50%; inactive = the rest.

Screening O=C(Nc1ccc2c(c1)OCCO2)C1CC(=O)N(CCc2c[nH]c3ccc(Cl)cc23)C1 (stereo not given) returned Pf apPOL block 2 and mHTT-CaM PPI inh 76*.
Screening COc1cc(C2CC(=O)C3=C(C2)Nc2ccccc2NC3c2ccc(C)s2)cc(OC)c1OC (stereo not given) returned Pf apPOL block -7 and mHTT-CaM PPI inh 32.
`Cc1ccccc1NC(=O)C1CC(Cl)=CCC1C(=O)O` (stereo not given) gave Pf apPOL block 64* and mHTT-CaM PPI inh -4.
Cc1ccc2oc(-c3ccc(NC(=O)c4cccs4)cc3)nc2c1 was read as Pf apPOL block -16 and mHTT-CaM PPI inh 0.
Screening O=S(=O)(c1ccc(-c2csc(=Nc3cccc(Cl)c3)n2CCO)cc1)N1CCCCC1 returned Pf apPOL block -7 and mHTT-CaM PPI inh 51*.
Screening COc1ccccc1NC1=CC(=NS(=O)(=O)c2ccc(Cl)cc2)c2ccccc2C1=O returned Pf apPOL block 4 and mHTT-CaM PPI inh 94*.
Screening Cc1ccc(NC(=O)N2CCCC2c2nc(-c3cccc(F)c3)no2)c(C)c1 (stereo not given) returned Pf apPOL block -3 and mHTT-CaM PPI inh -6.
Screening COc1ccc(-c2nc(C(=O)NCC(C)C)cs2)c(F)c1 returned Pf apPOL block -5 and mHTT-CaM PPI inh -3.
CCOC(=O)c1ccc(N=Cc2cc(I)cc(I)c2O)cc1 was read as Pf apPOL block -26.
COc1cc(C=C2Oc3c(ccc(OS(C)(=O)=O)c3C)C2=O)cc(OC)c1OC was read as Pf apPOL block -2 and mHTT-CaM PPI inh -1.
Screening O=C(Cc1ccc(Cl)cc1)NCC1(c2ccccc2)CCCOCC1 (stereo not given) returned Pf apPOL block -3 and mHTT-CaM PPI inh 20.
Screening CCN(CC)c1ccc(NC2=C(n3nnc4ccccc43)C(=O)c3ccccc3C2=O)cc1 returned Pf apPOL block -3 and mHTT-CaM PPI inh 70*.
For O=C(Nc1ccc(Nc2ccccc2)cc1)c1ccccc1I the results were Pf apPOL block -8 and mHTT-CaM PPI inh 70*.
For CC(C)c1c(C(=O)N2CCN(C)CC2)c(C2CC2)nn1-c1ccccc1 the results were Pf apPOL block -1 and mHTT-CaM PPI inh 5.
`O=S(=O)(c1ccc(Cl)c(S(=O)(=O)N2CCOCC2)c1)N1CCOCC1` gave Pf apPOL block 3 and mHTT-CaM PPI inh -2.
For N#Cc1c(N2CCCCC2)ncc2c(=O)c3ccccc3[nH]c12 the results were Pf apPOL block 0 and mHTT-CaM PPI inh 4.
Screening NC(=O)c1c(NC(=O)C2CCCN(C(=O)c3ccco3)C2)sc2c1CCCC2 (stereo not given) returned Pf apPOL block -7 and mHTT-CaM PPI inh 73*.
CC(C)C(=O)N1CCc2c(c(C(=O)NCc3ccccc3)nn2C)C1 was read as Pf apPOL block -6 and mHTT-CaM PPI inh 0.
For O=C1CSC(c2cn(-c3ccccc3)nc2-c2cc3ccccc3oc2=O)N1Cc1ccco1 (stereo not given) the results were Pf apPOL block 2 and mHTT-CaM PPI inh 31.
For Cc1ccc(-c2nc(N3CCC(C(N)=O)(N4CCCCC4)CC3)c3ccccc3n2)cc1 the results were Pf apPOL block -3 and mHTT-CaM PPI inh 53*.
For COc1ccc(-c2coc3c2c(C)cc2oc(=O)c4c(c23)CCC4)cc1 the results were Pf apPOL block 86* and mHTT-CaM PPI inh 4.
`O=S(=O)(c1ccccc1Br)N(Cc1ccccc1)CC(O)COCc1ccccc1` (stereo not given) gave Pf apPOL block 1 and mHTT-CaM PPI inh 98*.
Screening Cc1nc(-c2ccncc2)nc2c1CCC(=O)N2CCC1=CCCCC1 returned Pf apPOL block 6 and mHTT-CaM PPI inh 13.
Screening COc1cc(Cl)c(/C=C2\NC(=O)N(CC(=O)Nc3cccc(C)c3)C2=O)cc1OC returned Pf apPOL block -1 and mHTT-CaM PPI inh 48.
For CN1CCN(c2cc(N3CCN(S(C)(=O)=O)CC3)ccc2[N+](=O)[O-])CC1 the results were Pf apPOL block -4 and mHTT-CaM PPI inh 2.
`Cc1cccc(C(=O)Nc2c3c(nn2-c2ccc(F)cc2)CS(=O)(=O)C3)c1` gave Pf apPOL block -4 and mHTT-CaM PPI inh 7.
For CCCC(=O)NC(c1ccc(Cl)cc1Cl)c1cc([N+](=O)[O-])c2cccnc2c1O (stereo not given) the results were Pf apPOL block -3 and mHTT-CaM PPI inh 99*.
Screening O=C(c1ccc(Cl)cc1)N1CCc2sc(C(=O)N3CCCC3)cc2C1 returned Pf apPOL block 2 and mHTT-CaM PPI inh 9.
`CCN(CC)C(=O)C1CCCN(c2ccc([N+](=O)[O-])cc2C=O)C1` (stereo not given) gave Pf apPOL block 0 and mHTT-CaM PPI inh 70*.
`CCOc1ccccc1NC(=O)c1cc(S(=O)(=O)NCCc2ccc(Cl)cc2)ccc1F` gave Pf apPOL block 31 and mHTT-CaM PPI inh 56*.
Screening COCCCNC(=O)c1cnn2c(C(F)(F)F)cc(-c3ccccc3)nc12 returned Pf apPOL block -6 and mHTT-CaM PPI inh 5.
`CCCCCCN1C[C@H](n2cc(COC(=O)c3ccccc3)nn2)[C@@H](O)C[C@@H]1c1ccc(Cl)cc1` gave Pf apPOL block -2 and mHTT-CaM PPI inh 32.
`O=c1[nH]cnc2scc(-c3ccccc3Cl)c12` gave Pf apPOL block -3 and mHTT-CaM PPI inh -15.
CCCn1c(NC(=O)c2ccco2)nc2ccccc21 was read as Pf apPOL block -4 and mHTT-CaM PPI inh 31.
For O=C(O)C(Cc1ccccc1)NS(=O)(=O)c1ccc(Br)s1 (stereo not given) the results were Pf apPOL block 1 and mHTT-CaM PPI inh -7.
`CC(C)(C)N1COc2ccc3c4c(oc3c2C1)C(=O)c1ccccc1C4=O` gave Pf apPOL block 31 and mHTT-CaM PPI inh 33.
`Cc1[nH]c2ccccc2c1SCCNC(=O)c1cccc(Cl)c1` gave Pf apPOL block -18 and mHTT-CaM PPI inh 23.
`CCOc1ccc(CCNC(=O)Cn2nnc(-c3ccc(F)cc3)n2)cc1OCC` gave Pf apPOL block -41 and mHTT-CaM PPI inh -1.
O=C(CCC(=O)N1CCN(Cc2csc(-c3ccccc3)n2)CC1)c1ccccc1 was read as Pf apPOL block -9 and mHTT-CaM PPI inh 20.
CC(C)CC(C(=O)O)N1C(=O)C(=Cc2ccco2)SC1=S (stereo not given) was read as Pf apPOL block 16 and mHTT-CaM PPI inh 6.
For Cc1occc1C(=O)Nc1ccccc1NC(=O)c1ccoc1C the results were Pf apPOL block 4 and mHTT-CaM PPI inh 9.
For CCCCCCNC(=O)c1c[nH]c2ccc(S(=O)(=O)N3CC(C)CC(C)C3)cc2c1=O (stereo not given) the results were Pf apPOL block -11 and mHTT-CaM PPI inh -8.
`COc1ccc(-c2[nH]n(-c3nc4ccccc4s3)c(=O)c2C=NCCN2CCOCC2)cc1` gave Pf apPOL block 2 and mHTT-CaM PPI inh 68*.
For COc1ccc(C2Oc3c(cc(Br)cc3OC)C=C2[N+](=O)[O-])cc1OC (stereo not given) the results were Pf apPOL block -3 and mHTT-CaM PPI inh 72*.
Screening O=C(CCC1CCCN(C(=O)Nc2cccc(F)c2)C1)NCC1CCCCC1 (stereo not given) returned Pf apPOL block -5 and mHTT-CaM PPI inh -19.
CNc1ncnc2c1C(c1ccc([N+](=O)[O-])cc1)c1c(NC)ncnc1O2 was read as Pf apPOL block 16 and mHTT-CaM PPI inh 52*.
For N#Cc1c(-c2ccco2)cc(-c2cccs2)[nH]c1=O the results were Pf apPOL block 83*.
